Drawing on ChEMBL document CHEMBL3988442, “University of Dundee, Small-Polar-MMV Screening Library” (2021), this text covers PXC50 for 25 compounds.

The target in the assay is T1, Methionyl-tRNA synthetase, putative (Leishmania donovani (strain BPK282A1)) (UniProt E9BF75).
T1 sequence (whole entry): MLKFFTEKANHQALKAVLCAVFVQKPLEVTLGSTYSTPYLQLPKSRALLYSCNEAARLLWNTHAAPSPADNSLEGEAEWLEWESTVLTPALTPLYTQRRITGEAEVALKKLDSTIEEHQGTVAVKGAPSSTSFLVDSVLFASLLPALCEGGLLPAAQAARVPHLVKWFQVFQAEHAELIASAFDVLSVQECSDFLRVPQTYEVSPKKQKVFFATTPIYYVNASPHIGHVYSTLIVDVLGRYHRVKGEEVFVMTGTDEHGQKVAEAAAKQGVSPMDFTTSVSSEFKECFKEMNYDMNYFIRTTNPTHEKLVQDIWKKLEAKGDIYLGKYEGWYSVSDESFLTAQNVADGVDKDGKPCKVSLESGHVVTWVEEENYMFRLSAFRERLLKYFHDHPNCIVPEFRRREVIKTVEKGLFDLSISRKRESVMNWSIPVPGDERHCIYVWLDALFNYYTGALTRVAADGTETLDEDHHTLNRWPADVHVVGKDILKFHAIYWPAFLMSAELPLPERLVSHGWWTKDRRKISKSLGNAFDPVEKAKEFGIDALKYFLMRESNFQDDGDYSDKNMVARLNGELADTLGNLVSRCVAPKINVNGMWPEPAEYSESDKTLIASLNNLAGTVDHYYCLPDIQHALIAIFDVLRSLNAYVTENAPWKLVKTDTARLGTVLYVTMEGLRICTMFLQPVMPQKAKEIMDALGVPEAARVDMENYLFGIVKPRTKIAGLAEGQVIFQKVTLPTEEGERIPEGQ
The experiment in a line: Leishmania donovani Methionine tRNA synthetase (LdMetRS):v7. Dose response assay. The assay is classed as functional. The arrangement: conc 80 nM, time 150 minutes.

With `Cn1ncc2c(NCCO)nc(Nc3ccccc3S(N)(=O)=O)nc21`, the PXC50 by setting is: (MAX_EFFECT 2.127659574) under 4; (MAX_EFFECT 3.652968037) under 4; (MAX_EFFECT 13.39622642) under 4.

On to `CS(=O)(=O)N1CCN(c2ccc3ccc(C(=O)NC4CCCC4)nn23)CC1`, for which the PXC50 was under 4 (MAX_EFFECT 4.387568556) and under 4 (MAX_EFFECT 8.612440191).

Take `Cc1nc(N2CCC(CCN3CCCC3)CC2)c2ccsc2n1`: the PXC50 is, setting by setting: (MAX_EFFECT 38.29787234) under 4; (MAX_EFFECT 38.86010363) under 4.

With `CC1COc2ccccc2N1C(=O)CCc1cscn1` (stereo not drawn), the PXC50 was under 4 (MAX_EFFECT 3.401360544), under 4 (MAX_EFFECT 4.347826087) and under 4 (MAX_EFFECT 6.479859895).

For `Cn1ncc2c(NCCO)nc(Nc3cccc(OC(F)(F)F)c3)nc21`, the PXC50 was under 4 (MAX_EFFECT 13.77672209), under 4 (MAX_EFFECT 18.02575107) and under 4 (MAX_EFFECT 24.6628131).

As for `Cc1nc(N(C)CC(=O)N(C)C)c2c3c(sc2n1)CCC3`, the PXC50 is under 4 (MAX_EFFECT 0.0) and under 4 (MAX_EFFECT 1.058201058).

On to `NC(=O)c1cccnc1Nc1cccc(S(N)(=O)=O)c1`, for which the PXC50 (MAX_EFFECT 5.69259962) was under 4, the PXC50 (MAX_EFFECT 12.33480176) is under 4 and the PXC50 (MAX_EFFECT 15.08264463) is under 4.

In turn, `O=C(c1ccc2ccc(N3CCN(CC4CC4)CC3)n2c1)N1CCCO1` had a PXC50 (MAX_EFFECT 19.44444444) of under 4 and a PXC50 (MAX_EFFECT 22.0657277) of under 4.

Consider `Cn1ncc2c(N3CCOCC3)nc(Nc3ccc(F)c(F)c3)nc21`, for which the PXC50 was 5.29 (BOTTOM 9.319609168, HILLSLOPE 1.297043796, MAX_EFFECT 53.57833656, TOP 67.28849304); under 4 (MAX_EFFECT 10.12396694); under 4 (MAX_EFFECT 42.73127753).

Regarding `Cn1ncc2c(NC(CO)CO)nc(Nc3ccc(F)c(F)c3)nc21`, the PXC50 worked out at 4.94 (BOTTOM 0.0, HILLSLOPE 0.771628136, MAX_EFFECT 78.30188679, TOP 92.57465731); 4.98 (BOTTOM 5.639474755, HILLSLOPE 1.325747432, MAX_EFFECT 80.3652968, TOP 81.67018871); 4.98 (BOTTOM 7.610636653, HILLSLOPE 1.121965033, MAX_EFFECT 79.69639469, TOP 86.15604804).

Consider `COCCNc1nc(C)nc2sc3c(c12)CCCC3`, for which the PXC50 is, setting by setting: (MAX_EFFECT 3.174603175) under 4; (MAX_EFFECT 4.266666667) under 4.

For the compound `NS(=O)(=O)c1cc(C(=O)O)cnc1Nc1cccc(C(F)(F)F)c1`, the PXC50 runs as follows: (MAX_EFFECT 5.660377358) under 4; (MAX_EFFECT 10.0877193) under 4; (MAX_EFFECT 16.28498728) under 4.

For the compound `COC(=O)CNc1nc(Nc2ccc(F)c(F)c2)nc2c1cnn2C`, the PXC50 by setting is: (BOTTOM 3.451309233, HILLSLOPE 1.311155922, MAX_EFFECT 92.63657957, TOP 92.51088835) 5.87; (BOTTOM -7.309973035, HILLSLOPE 0.885022203, MAX_EFFECT 95.56840077, TOP 99.22229829) 5.83; (BOTTOM -8.727655422, HILLSLOPE 0.982384922, MAX_EFFECT 94.42060086, TOP 95.2064332) 5.96.

For `O=C(NCC1(O)CCCCC1)c1cc(=O)c2ccc(F)c(O)c2o1`, the PXC50 runs as follows: (MAX_EFFECT 5.582137161) under 4; (MAX_EFFECT 7.485604607) under 4.

Regarding `Cc1nnc(NCC2(c3ccccc3)CCOCC2)c(C#N)c1C`, the PXC50 runs as follows: (MAX_EFFECT 7.981220657) under 4; (MAX_EFFECT 16.48148148) under 4.

For the compound `CN(C)c1nc(Nc2ccc(F)c(F)c2)nc2c1cnn2C`, the PXC50 reads like this: (BOTTOM 0.0, HILLSLOPE 0.943271721, MAX_EFFECT 54.1567696, TOP 49.71942024) 6.12; (BOTTOM 0.0, HILLSLOPE 1.040792015, MAX_EFFECT 59.65665236, TOP 50.11386445) 6.1; (BOTTOM 0.0, HILLSLOPE 1.064354186, MAX_EFFECT 50.0967118, TOP 49.52260288) 6.2.

In the case of `CN(CCO)c1nc(Nc2ccc(F)c(F)c2)nc2c1cnn2C`, the PXC50 is 5.71 (BOTTOM 0.0, HILLSLOPE 0.946216108, MAX_EFFECT 71.34724858, TOP 77.67704584); 5.35 (BOTTOM 6.419914674, HILLSLOPE 1.323004722, MAX_EFFECT 73.51598174, TOP 75.78870148); 5.63 (BOTTOM 11.43918674, HILLSLOPE 1.794336173, MAX_EFFECT 61.32075472, TOP 56.10925087).

In the case of `CN(C)CCNc1nc(Nc2ccc(F)c(F)c2)nc2c1cnn2C`, the PXC50 runs as follows: (BOTTOM 0.475518208, HILLSLOPE 0.90804468, MAX_EFFECT 68.49315068, TOP 100.0593914) 4.37; (BOTTOM 1.11826122, HILLSLOPE 1.149142478, MAX_EFFECT 65.47169811, TOP 85.8972695) 4.44; (BOTTOM 3.189178936, HILLSLOPE 1.201155954, MAX_EFFECT 69.44971537, TOP 84.11641449) 4.53.

As for `CCc1[nH]c2c(CNc3nc(C)cc(NC)n3)cc(C)cc2c1C`, the PXC50 reads like this: (BOTTOM 0.67274626, HILLSLOPE 1.539733885, MAX_EFFECT 72.46376812, TOP 100.0) 4.25; (BOTTOM -0.906983609, HILLSLOPE 1.456210781, MAX_EFFECT 70.06802721, TOP 103.3868667) 4.22; (MAX_EFFECT 28.19614711) under 4.

For the compound `C[C@H](CO)Nc1nc(Nc2ccc(F)c(F)c2)nc2c1cnn2C`, the PXC50 reads like this: (BOTTOM 0.704945414, HILLSLOPE 0.848291247, MAX_EFFECT 90.56603774, TOP 99.28027428) 5.18; (BOTTOM -2.01884568, HILLSLOPE 0.856610715, MAX_EFFECT 86.93586698, TOP 98.70470885) 5.08; (BOTTOM -5.653457492, HILLSLOPE 0.743768618, MAX_EFFECT 93.13304721, TOP 109.1674954) 5.06.

Take `COc1cnc(Nc2ccc(F)c(F)c2)nc1NCCO`: the PXC50 is, setting by setting: (BOTTOM 1.119092506, HILLSLOPE 0.867597172, MAX_EFFECT 78.41409692, TOP 85.56949583) 5.21; (BOTTOM 1.563075745, HILLSLOPE 0.960019265, MAX_EFFECT 80.27079304, TOP 89.78065845) 4.95; (BOTTOM 4.457946708, HILLSLOPE 0.924831459, MAX_EFFECT 80.78512397, TOP 87.63131575) 5.14.

For the compound `OCCNc1nc(Nc2cccc(Cl)c2)nc2ccsc12`, the PXC50 by setting is: (BOTTOM 1.378134297, HILLSLOPE 1.322835543, MAX_EFFECT 77.47933884, TOP 79.16655544) 5.15; (BOTTOM 6.064283009, HILLSLOPE 1.027674538, MAX_EFFECT 79.88394584, TOP 88.71842546) 4.91; (BOTTOM -3.793761971, HILLSLOPE 0.936804969, MAX_EFFECT 83.25991189, TOP 91.73851926) 5.08.

For the compound `CC(C)c1nc(N2CCC(N3CCCCCC3)CC2)c2cnn(C)c2n1`, the PXC50 is, setting by setting: (BOTTOM 1.611649307, HILLSLOPE 1.510978702, MAX_EFFECT 74.4966443, TOP 100.0) 4.28; (BOTTOM 2.404981537, HILLSLOPE 1.138566115, MAX_EFFECT 78.47222222, TOP 100.0) 4.48; (BOTTOM 5.527995165, HILLSLOPE 1.337567516, MAX_EFFECT 71.57712305, TOP 100.0) 4.24.

On to `CCNc1nc(Nc2ccc(F)c(F)c2)nc2c1cnn2C`, for which the PXC50 was 5.04 (BOTTOM 1.995747486, HILLSLOPE 0.878307732, MAX_EFFECT 82.01754386, TOP 90.74385953); 5.21 (BOTTOM -0.278671712, HILLSLOPE 0.874738485, MAX_EFFECT 76.33587786, TOP 84.21903162); 4.93 (BOTTOM -9.286701073, HILLSLOPE 0.734415983, MAX_EFFECT 80.15414258, TOP 112.1235893).

`Cc1noc(CCNc2nc(Nc3ccc(F)c(F)c3)nc3c2cnn3C)n1`: the PXC50 came out at 4.84 (BOTTOM 2.244251311, HILLSLOPE 1.0049242, MAX_EFFECT 73.69439072, TOP 84.09605428); 4.77 (BOTTOM 5.127321336, HILLSLOPE 1.112866852, MAX_EFFECT 63.09012876, TOP 72.94792798); 4.61 (BOTTOM 6.005431852, HILLSLOPE 0.908019528, MAX_EFFECT 65.55819477, TOP 83.02457631).
